Many of the other results were omitted from the sample, so hits are more common in it than they were.
Anthrax LF inh2: inhibitors of Bacillus anthracis lethal factor protease; P15917; multiplex microsphere protease cleavage assay, LF; inhibition, % at 10 µM; 360,000 compounds, 0.12% hits; AID 588501
Target sequence (P15917 whole entry, looked up): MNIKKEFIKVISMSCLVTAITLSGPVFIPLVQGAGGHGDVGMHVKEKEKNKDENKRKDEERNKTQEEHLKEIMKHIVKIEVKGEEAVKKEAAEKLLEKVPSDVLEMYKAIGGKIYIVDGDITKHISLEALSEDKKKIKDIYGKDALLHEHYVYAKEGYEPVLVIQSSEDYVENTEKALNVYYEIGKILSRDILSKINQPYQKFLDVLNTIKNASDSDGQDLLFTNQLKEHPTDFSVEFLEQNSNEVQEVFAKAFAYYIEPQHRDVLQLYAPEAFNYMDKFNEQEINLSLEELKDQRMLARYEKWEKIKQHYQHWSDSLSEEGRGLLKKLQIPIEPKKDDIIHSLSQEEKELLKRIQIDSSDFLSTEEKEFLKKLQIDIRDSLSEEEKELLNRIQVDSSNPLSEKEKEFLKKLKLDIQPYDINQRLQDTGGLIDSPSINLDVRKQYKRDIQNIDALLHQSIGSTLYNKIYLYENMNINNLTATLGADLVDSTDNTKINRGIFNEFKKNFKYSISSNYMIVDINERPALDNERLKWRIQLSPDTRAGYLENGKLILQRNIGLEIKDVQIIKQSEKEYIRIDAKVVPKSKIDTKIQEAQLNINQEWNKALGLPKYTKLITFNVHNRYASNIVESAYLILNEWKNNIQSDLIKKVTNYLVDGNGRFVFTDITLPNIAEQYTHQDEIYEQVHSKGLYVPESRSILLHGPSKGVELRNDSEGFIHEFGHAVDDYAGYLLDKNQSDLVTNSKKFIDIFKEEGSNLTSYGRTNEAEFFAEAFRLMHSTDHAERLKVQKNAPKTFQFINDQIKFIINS
Bead autofluor: flagged as autofluorescent in microsphere protease counterscreen; 360,000 compounds, 3.1% hits; fluorescence intensity (concentration not given with the values); compound autofluorescence counterscreen, microsphere flow cytometry; stronger effect = higher value; AID 624483; in the data active = fluorescence intensity above about 16000; inconclusive = no clear call, values can overlap the other calls
TcdB inh: TcdB glycohydrolase inhibition; inhibition, % at 9.99 µM; 350,000 compounds, 0.24% hits; AID 652162; TcdB glycohydrolase enzymatic assay, plate reader; in the data active = inhibition above about 10%
BoNT A protease: blocks Botulinum neurotoxin A light chain protease | multiplex microsphere protease substrate cleavage, flow cytometry | inhibition, % at 10 µM | 360,000 compounds, 0.17% hits
BoNT-F LC inh: inhibitors of Botulinum neurotoxin F light chain protease. AID 588497. 360,000 compounds, 0.22% hits. Multiplex microsphere protease cleavage assay, flow cytometry. inhibition, % at 10 µM; in the data active = inhibition above about 35%, passing the limit was not always enough; inconclusive = no clear call, values can overlap the other calls
Of the large screens only hits and unclear results are named; the others gave an inactive call. Rule as the data show it, unless noted: active = inhibition above about 30%; inconclusive = no clear call, values can overlap the other calls; inactive = below that.

COc1ccc2c3c(n(C)c2c1)[C@@H](CO)NCC31CN(CC2CC2)C1	none (no result: Anthrax LF inh2, Bead autofluor, BoNT A protease, BoNT-F LC inh)
COc1cccc(-c2[nH]nc3c2C(c2ccoc2)C(C#N)=C(N)O3)c1 (stereo unspecified)	Bead autofluor 21204, BoNT A protease inconclusive (no result: TcdB inh)
COCCn1c(C)cc(C(=O)COC(=O)CCc2ccc(S(=O)(=O)N3CCOCC3)cc2)c1C	Bead autofluor 22125, BoNT A protease inconclusive (no result: TcdB inh)
O=C(Cc1cccs1)NCc1ccccc1F	Bead autofluor 21726
COC(=O)N1CCN(c2ccc(C(C)=O)cc2)CC1	Bead autofluor 18481, BoNT A protease inconclusive (no result: TcdB inh)
COc1ccc(-n2c(SCC(=O)N3CCCCC3)nc(O)cc2=O)cc1	Bead autofluor 21636 (no result: TcdB inh)
COc1ccc(NC(=O)C23CC4CC(C2)CC(n2cnc(Br)n2)(C4)C3)c(C)c1	none (no result: TcdB inh)
CCN1CCN(C(=O)c2cn(CCOC)c(=O)c3c2c2ccccc2n3C)CC1	Bead autofluor 21067 (no result: TcdB inh)
CN(Cc1ccccc1)C(=O)c1cc(-c2ccc(Br)cc2)on1	Bead autofluor 23868
C/C(=N\Nc1cc(Cl)nc(C)n1)c1ccc(Cl)c(Cl)c1	none (no result: TcdB inh)
Cc1cccc(NC(=O)NCc2ccc3c(c2)OCO3)c1	Bead autofluor inconclusive
CCOC(=O)c1ccc[n+](CC(=O)c2ccc(NC(=O)c3ccccc3)cc2)c1	TcdB inh 12.4
CCN(CC)C(=O)CSc1nc2ccccc2c(=O)n1CC	none (no result: TcdB inh)
Cc1cc(C)n(CC(C)NCc2cn[nH]c2-c2ccc(C)c(C)c2)n1 (stereo unspecified)	Bead autofluor 28071
CC(C)(C)c1ccc(NC(=S)NCCc2ccccn2)cc1	none
Cc1ccc(S(=O)(=O)N[C@H]2CC[C@H](CCn3cc(C4CCCCC4)nn3)O[C@H]2CO)cc1	none (no result: Anthrax LF inh2, Bead autofluor, BoNT A protease, BoNT-F LC inh)
CCOc1ccc(C(=O)Nc2nnc(C)s2)cc1OCC	Bead autofluor 20767, BoNT A protease inconclusive (no result: TcdB inh)
C/C=C/c1cnc2c(c1)C(=O)N([C@H](C)CO)C[C@H](C)[C@@H](CN(C)S(=O)(=O)c1ccc(F)cc1)O2	none (no result: Anthrax LF inh2, Bead autofluor, BoNT A protease, BoNT-F LC inh)
O=C(NCc1ccccc1)N[C@@H](Cc1ccccc1)C(=O)O	Bead autofluor 16799, BoNT A protease inconclusive (no result: TcdB inh)
Cc1ccc(O)c(C2=NCCNC(C(F)(F)C(F)F)=C2)c1	Bead autofluor 23315 (no result: TcdB inh)
C=C(C)CN1C(=O)C(O)(CC(=O)c2ccc3c(c2)OCCO3)c2ccccc21 (stereo unspecified)	none (no result: TcdB inh)
COc1ccccc1NC(=O)N1CC[C@@H]2[C@H]1c1cc(-c3ccc(F)cc3)ccc1N(C)[C@@H]2CO	none (no result: Anthrax LF inh2, Bead autofluor, BoNT A protease, BoNT-F LC inh)
COc1ccc(NC(=O)C23CC4CC(C2)CC(n2cnc(Br)n2)(C4)C3)cc1OC	Bead autofluor 16534, BoNT A protease inconclusive
CO[C@H]1CN(C)C(=O)c2cc(NC(=O)C3CC3)ccc2OC[C@@H](C)N(CCC(F)(F)F)C[C@H]1C	none (no result: Anthrax LF inh2, Bead autofluor, BoNT A protease, BoNT-F LC inh)
COc1cnn(C(C)(C)C)c(=O)c1Cl	Bead autofluor 19156, BoNT A protease inconclusive (no result: TcdB inh)
O=C(CCNc1ccc(F)cc1)c1cccc([N+](=O)[O-])c1	Bead autofluor 20472, BoNT A protease inconclusive (no result: TcdB inh)
O=C(CN1CCOCC1)Nc1nc(-c2ccccc2)cs1	none
C[C@H](O)C#Cc1ccc2c(c1)O[C@H](CN(C)C(=O)CN(C)C)[C@H](C)CN([C@@H](C)CO)S2(=O)=O	none (no result: Anthrax LF inh2, Bead autofluor, BoNT A protease, BoNT-F LC inh)
CC(C(=O)Nc1ccc(Cl)cc1)c1ncc(C(F)(F)F)cc1Cl (stereo unspecified)	Bead autofluor 20389
Cc1cc(C(=O)NCc2ccccc2)c(=O)[nH]c1C	Bead autofluor 23927 (no result: TcdB inh)
Cc1ccccc1-c1nc2sc(C)c(C)c2c(=O)o1	BoNT-F LC inh inconclusive
Cc1nc2c(C(=O)NCc3ccccc3Cl)c[nH]n2c(=O)c1Cl	none
O=C(Nc1ccc(Nc2ccccc2)cc1)c1ccccc1	none (no result: Anthrax LF inh2, Bead autofluor, BoNT A protease, BoNT-F LC inh)
O=C1CSC(c2ccccc2)N1Cc1ccccc1 (stereo unspecified)	Bead autofluor 16347, BoNT-F LC inh inconclusive
Cc1ccc(-c2nnc(Nc3ccccc3)c3ccccc23)cc1S(=O)(=O)NCC1CCCO1 (stereo unspecified)	Bead autofluor 21430 (no result: TcdB inh)
C=CCOC(=O)C(=O)/C=C/c1ccc(F)cc1	none (no result: Anthrax LF inh2, Bead autofluor, BoNT A protease, BoNT-F LC inh)
O=C1/C(=C\c2cc(Cl)c(O)c(Cl)c2)SC(=S)N1Cc1ccccc1	Bead autofluor 17886
COc1cc(CC(=O)Nc2ccc(S(=O)(=O)N(C)C)cc2)cc(OC)c1OC	Bead autofluor 23513
CN(CCc1ccccn1)C(=S)Nc1ccc(Cl)c(Cl)c1	none
O=C(Nc1ccc2nsnc2c1)c1ccc2c(c1)OCO2	Bead autofluor 23719
C[C@H]1CN([C@@H](C)CO)C(=O)Cc2cc(N(C)C)ccc2O[C@H]1CN(C)C(=O)Nc1cccc2ccccc12	none (no result: Anthrax LF inh2, Bead autofluor, BoNT A protease, BoNT-F LC inh)
O=C(CCCc1ccccc1)NCc1cccnc1	Bead autofluor 24595 (no result: TcdB inh)
O=C(CSc1nc2cc(Cl)ccc2s1)c1cc2ccccc2o1	Bead autofluor 19577
NNC(=S)Nc1ccc(OC(F)(F)F)cc1	none (no result: Anthrax LF inh2, Bead autofluor, BoNT A protease, BoNT-F LC inh)
CCC(=O)N(C)C[C@@H]1Oc2cc(C#CCC(C)C)ccc2S(=O)(=O)N([C@@H](C)CO)C[C@@H]1C	none (no result: Anthrax LF inh2, Bead autofluor, BoNT A protease, BoNT-F LC inh)
CC(=O)NC1(C(F)(F)F)C(=O)N(Cc2ccccc2)C2=C1C(=O)CC(C)(C)C2 (stereo unspecified)	none (no result: TcdB inh)
COc1ccc(N(CC(=O)NCc2ccco2)S(=O)(=O)c2ccc(OC)c(OC)c2)cc1	Bead autofluor 22427, BoNT A protease inconclusive (no result: TcdB inh)
Cc1cccc(NC(=O)C2Cc3ccccc3CN2C(=O)OCc2ccccc2)c1C (stereo unspecified)	none
CCSCCNC(=O)c1cc(-n2cnnc2)ccc1Cl	Bead autofluor 21120, BoNT A protease inconclusive (no result: TcdB inh)
Cn1cccc1C(=O)OCC(=O)c1cc2ccccc2o1	Bead autofluor 20874, BoNT A protease inconclusive (no result: TcdB inh)
O=C(CC1CC1)Nc1ccc2c(c1)[C@H]1C[C@@H](CC(=O)NC3CCCC3)O[C@@H](CO)[C@H]1O2	none (no result: Anthrax LF inh2, Bead autofluor, BoNT A protease, BoNT-F LC inh)
NC(=O)c1ccsc1NC(=O)CSc1n[nH]c(N)n1	none
C[C@H]1CN([C@@H](C)CO)C(=O)c2cccc(NC(=O)c3cnccn3)c2O[C@H]1CN(C)Cc1ccc(Cl)c(Cl)c1	none (no result: Anthrax LF inh2, Bead autofluor, BoNT A protease, BoNT-F LC inh)
COc1cccc2cc(-c3nnc(SCC(=O)NCc4ccccc4)n3C)oc12	Bead autofluor 22828, BoNT A protease inconclusive
Cc1cccc(Nc2nc(NC(C)C)nc(Oc3ccc(=O)n(C)n3)n2)c1	Bead autofluor 23566 (no result: TcdB inh)
COCC(=O)Nc1ccc2c(c1)C(=O)N(C)C[C@H](OC)[C@H](C)CN(Cc1ccncc1)[C@@H](C)CO2	none (no result: Anthrax LF inh2, Bead autofluor, BoNT A protease, BoNT-F LC inh)
CN(C)C(=O)C[C@H]1C[C@H]2c3cc(NC(=O)c4ccc5c(c4)OCO5)ccc3O[C@H]2[C@@H](CO)O1	none (no result: Anthrax LF inh2, Bead autofluor, BoNT A protease, BoNT-F LC inh)
O=C(NCc1ccco1)c1ccccc1NS(=O)(=O)c1cccs1	Bead autofluor 19002 (no result: TcdB inh)
c1ccc(-n2ncc3c(NC4CCCCCC4)ncnc32)cc1	none
O=C1C(=C2CCCCC2)SC(=S)N1Cc1ccco1	Bead autofluor 23926, BoNT A protease inconclusive (no result: TcdB inh)
